The values that follow come from PubChem BioAssay.

Unmarked numbers belong to inactive results. Calls of active or inactive are those of the source.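 How the source made its calls, unless noted: active means compound that reduces growth-factor-driven endothelial tube area in a mixed cell culture, no cutoff stated; inactive means the rest.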

The first test can be described thus: inhibition of endothelial tube formation, primary screen, imaging, VEGF stimulated, CD31 staining, tube area, NPC library (AID 1117340). As to conditions: VEGF-stimulated ADSC/ECFC co-culture, at 10 µM, stronger effect = higher value.
As for `OCCN1CCN(CCCN2c3ccccc3Sc3ccc(C(F)(F)F)cc32)CC1`, the tube area decrease is 98.9% (active).
As to `NS(=O)(=O)c1cc2c(cc1Cl)NC=NS2(=O)=O`, the tube area decrease is 3.2%.
On the same count and under the same terms, to `O=C1C(CCS(=O)c2ccccc2)C(=O)N(c2ccccc2)N1c1ccccc1` (stereo not drawn) belongs 1%; to `Cc1ccc(-c2cc(C(F)(F)F)nn2-c2ccc(S(N)(=O)=O)cc2)cc1`, 1.2%.
Still for that read-out and setting: to `CN[C@H]1CC[C@@H](c2ccc(Cl)c(Cl)c2)c2ccccc21` belongs 67.1% (active); to `Cc1ccccc1C(OCCN(C)C)c1ccccc1` (stereo not drawn), 2.8%.
Same read-out and setting: to `CCc1nc(N)nc(N)c1-c1ccc(Cl)cc1` belongs 16.8%.
Regarding `COc1cc2nc(N(C)CCCNC(=O)C3CCCO3)nc(N)c2cc1OC` (stereo not drawn), the tube area decrease is -4.5%.
The same measure, in the same setting: to `CN(C)CCOC(c1ccc(Cl)cc1)c1ccccn1` (stereo not drawn) belongs 1.1%.
On the same count and under the same terms, to `N[C@@H](C(=O)N[C@@H]1C(=O)N2C(C(=O)O)=C(Cl)CS[C@H]12)c1ccccc1` belongs -21%.
On the same count and under the same terms, the result for `Nc1ncn([C@@H]2O[C@H](CO)[C@@H](O)[C@H]2O)c(=O)n1` reads 66.1% (active).
With `NCc1ccc(S(N)(=O)=O)cc1`, the tube area decrease was 8.4%.
In the case of `Cc1ncc([N+](=O)[O-])n1CC(C)O` (stereo not drawn), the tube area decrease is -13.6%.
On to `Cc1ccc(C)c(OCCCC(C)(C)C(=O)O)c1`, for which the tube area decrease is -9.2%.
On the same count and under the same terms, the result for `CN1CCCC(n2nc(Cc3ccc(Cl)cc3)c3ccccc3c2=O)CC1` (stereo not drawn) reads 21.5%.
As for `NS(=O)(=O)c1cc2c(cc1C(F)(F)F)NC(Cc1ccccc1)NS2(=O)=O` (stereo not drawn), the tube area decrease is -25.6%.
Regarding `COC1=CC(=O)C[C@@H](C)[C@]12Oc1c(Cl)c(OC)cc(OC)c1C2=O`, the tube area decrease is 24.2%.
Same read-out and setting: to `Cc1cn([C@H]2C[C@H](N=[N+]=[N-])[C@@H](CO)O2)c(=O)[nH]c1=O` belongs 18.1%; to `CN(CCOc1ccc(CC2SC(=O)NC2=O)cc1)c1ccccn1` (stereo not drawn), -11.1%.
`COc1ccc(OC)c(C(O)CNC(=O)CN)c1` (stereo not drawn): the tube area decrease is -15.2%.
For `OC(CCN1CCCC1)(c1ccccc1)C1CCCCC1` (stereo not drawn), the tube area decrease was -12.4%.
As for `NC(=O)N1c2ccccc2CC(=O)c2ccccc21`, the tube area decrease is 0.9%.
The same measure, in the same setting: the result for `CCCNCC(O)COc1ccccc1C(=O)CCc1ccccc1` (stereo not drawn) reads 24.9%.
Still for that read-out and setting: to `C/C=C/C(=O)N(CC)c1ccccc1C` belongs 12.7%; to `CCCCCCNC(=O)n1cc(F)c(=O)[nH]c1=O`, 68.7% (active); to `NC(=O)c1cnccn1`, 14.5%.
`CN(C)CCc1c[nH]c2ccc(C[C@H]3COC(=O)N3)cc12`: the tube area decrease was -1.1%.
Still for that read-out and setting: the result for `COc1ccccc1OCC(O)COC(N)=O` (stereo not drawn) reads 8.8%; that for `COC(=O)Nc1nc2ccc(C(=O)c3ccccc3)cc2[nH]1`, 102% (active); that for `CCn1cc(C(=O)O)c(=O)c2cc(F)c(N3CCN(C)CC3)cc21`, 25.6%.
As to `Cn1cnc([N+](=O)[O-])c1Sc1ncnc2nc[nH]c12`, the tube area decrease was 29.1%.
Still for that read-out and setting: the result for `c1ccc2[nH]c(-c3cscn3)nc2c1` reads 13.1%; that for `Cc1onc(-c2c(Cl)cccc2Cl)c1C(=O)N[C@@H]1C(=O)N2[C@@H]1SC(C)(C)[C@@H]2C(=O)O`, 1.6%.
Consider `Clc1ccc2c(c1)C(N1CCNCC1)=Nc1ccccc1O2`, for which the tube area decrease is -3.9%.
The same measure, in the same setting: to `CO[C@@]1(NC(=O)Cc2cccs2)C(=O)N2C(C(=O)O)=C(COC(N)=O)CS[C@@H]21` belongs 26.2%.
On to `CCc1cccc2c3c([nH]c12)C(CC)(CC(=O)O)OCC3` (stereo not drawn), for which the tube area decrease was -16.6%.
Regarding `CC(C)(C)NCC(O)COc1cccc2c1C[C@H](O)[C@H](O)C2` (stereo partly drawn), the tube area decrease was 13.1%.
On the same count and under the same terms, the result for `O=S(=O)(O)CCS` reads 11.9%; that for `O=c1[nH]cc(F)c(=O)[nH]1`, 56.6% (active).

The nature of another test: GLP1 release stimulators, primary, NCI-H716, NPC library (AID 1117341;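 active means compound raises GLP1 secretion from the human gut endocrine cells, with no numeric limit stated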; further: reference of the scale not given here). Particulars: NCI-H716 cells, at 10 µM, stronger effect = higher value.
`OCCN1CCN(CCCN2c3ccccc3Sc3ccc(C(F)(F)F)cc32)CC1`: the GLP1 secretion stimulation is 15.4%.
Same read-out and setting: the result for `NS(=O)(=O)c1cc2c(cc1Cl)NC=NS2(=O)=O` reads 1.5%.
Same read-out and setting: to `O=C1C(CCS(=O)c2ccccc2)C(=O)N(c2ccccc2)N1c1ccccc1` (stereo not drawn) belongs -0.7%; to `Cc1ccc(-c2cc(C(F)(F)F)nn2-c2ccc(S(N)(=O)=O)cc2)cc1`, 0.7%; to `CN[C@H]1CC[C@@H](c2ccc(Cl)c(Cl)c2)c2ccccc21`, 7.5%.
`Cc1ccccc1C(OCCN(C)C)c1ccccc1` (stereo not drawn): the GLP1 secretion stimulation is 2.1%.
As to `CCc1nc(N)nc(N)c1-c1ccc(Cl)cc1`, the GLP1 secretion stimulation is -0.3%.
The same measure, in the same setting: to `COc1cc2nc(N(C)CCCNC(=O)C3CCCO3)nc(N)c2cc1OC` (stereo not drawn) belongs 14.6%; to `CN(C)CCOC(c1ccc(Cl)cc1)c1ccccn1` (stereo not drawn), 6.8%; to `N[C@@H](C(=O)N[C@@H]1C(=O)N2C(C(=O)O)=C(Cl)CS[C@H]12)c1ccccc1`, -1.7%.
Still for that read-out and setting: the result for `Nc1ncn([C@@H]2O[C@H](CO)[C@@H](O)[C@H]2O)c(=O)n1` reads -0.3%.
Take `NCc1ccc(S(N)(=O)=O)cc1`: the GLP1 secretion stimulation was 1.9%.
On the same count and under the same terms, to `Cc1ncc([N+](=O)[O-])n1CC(C)O` (stereo not drawn) belongs 4.1%.
As for `Cc1ccc(C)c(OCCCC(C)(C)C(=O)O)c1`, the GLP1 secretion stimulation was 2.4%.
On the same count and under the same terms, to `CN1CCCC(n2nc(Cc3ccc(Cl)cc3)c3ccccc3c2=O)CC1` (stereo not drawn) belongs 5.5%.
As to `NS(=O)(=O)c1cc2c(cc1C(F)(F)F)NC(Cc1ccccc1)NS2(=O)=O` (stereo not drawn), the GLP1 secretion stimulation is 1.6%.
For the molecule `COC1=CC(=O)C[C@@H](C)[C@]12Oc1c(Cl)c(OC)cc(OC)c1C2=O`, the GLP1 secretion stimulation is 0.1%.
On the same count and under the same terms, the result for `Cc1cn([C@H]2C[C@H](N=[N+]=[N-])[C@@H](CO)O2)c(=O)[nH]c1=O` reads -0.1%; that for `CN(CCOc1ccc(CC2SC(=O)NC2=O)cc1)c1ccccn1` (stereo not drawn), -2.5%.
Turning to `COc1ccc(OC)c(C(O)CNC(=O)CN)c1` (stereo not drawn), the GLP1 secretion stimulation was 0.7%.
Turning to `OC(CCN1CCCC1)(c1ccccc1)C1CCCCC1` (stereo not drawn), the GLP1 secretion stimulation was 3.4%.
The same measure, in the same setting: the result for `NC(=O)N1c2ccccc2CC(=O)c2ccccc21` reads 0%; that for `CCCNCC(O)COc1ccccc1C(=O)CCc1ccccc1` (stereo not drawn), -2.7%.
Consider `C/C=C/C(=O)N(CC)c1ccccc1C`, for which the GLP1 secretion stimulation is -3.7%.
With `CCCCCCNC(=O)n1cc(F)c(=O)[nH]c1=O`, the GLP1 secretion stimulation is -0.8%.
Same read-out and setting: the result for `NC(=O)c1cnccn1` reads 3.1%.
Still for that read-out and setting: to `CN(C)CCc1c[nH]c2ccc(C[C@H]3COC(=O)N3)cc12` belongs -0.5%; to `COc1ccccc1OCC(O)COC(N)=O` (stereo not drawn), -4%.
With `COC(=O)Nc1nc2ccc(C(=O)c3ccccc3)cc2[nH]1`, the GLP1 secretion stimulation is 2.2%.
In the case of `CCn1cc(C(=O)O)c(=O)c2cc(F)c(N3CCN(C)CC3)cc21`, the GLP1 secretion stimulation is 3.5%.
The same measure, in the same setting: the result for `Cn1cnc([N+](=O)[O-])c1Sc1ncnc2nc[nH]c12` reads 4.1%; that for `c1ccc2[nH]c(-c3cscn3)nc2c1`, 4.2%.
On the same count and under the same terms, the result for `Cc1onc(-c2c(Cl)cccc2Cl)c1C(=O)N[C@@H]1C(=O)N2[C@@H]1SC(C)(C)[C@@H]2C(=O)O` reads 0%; that for `Clc1ccc2c(c1)C(N1CCNCC1)=Nc1ccccc1O2`, 15.3%.
Same read-out and setting: to `CO[C@@]1(NC(=O)Cc2cccs2)C(=O)N2C(C(=O)O)=C(COC(N)=O)CS[C@@H]21` belongs -1.2%; to `CCc1cccc2c3c([nH]c12)C(CC)(CC(=O)O)OCC3` (stereo not drawn), -0.9%; to `CC(C)(C)NCC(O)COc1cccc2c1C[C@H](O)[C@H](O)C2` (stereo partly drawn), -1.3%.
On to `O=S(=O)(O)CCS`, for which the GLP1 secretion stimulation is 2.6%.
Same read-out and setting: to `O=c1[nH]cc(F)c(=O)[nH]1` belongs -0.1%.
